This is part of a sample that, as a whole, favours compounds with a hit. Of some 83,000 tested, about 20% had one in any assay.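 Treatment: one concentration, 48 hours, 96-well format. Scoring: percent growth, with anything below 10 considered active.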 Values without a mark were called inactive. Activity calls are given as the source filed them.

This assay deals with RPMI-8226 leukemia. As to the kind of experiment: NCI-60 one-dose screen, 48 h (100 = growth as untreated, 0 = no growth, -100 = all killed). Particulars: 10 µM unless noted. The method, then:
Growth inhibition of the RPMI-8226 human tumor cell line is measured as a screen for anti-cancer activity. Cells are grown in 96 well plates and exposed to the test compound for 48 hours. Compounds are tested at a single concentration, which is 10^-5 M for most compounds. The reported endpoint is percent growth (GI% or GIPRCNT), where numbers from 0 - 100% represent growth inhibition, and numbers from -100% - 0 represent cell death. For example, a value of 40 represents 60% growth inhibition. A value of 0 means no net growth occurred over the course of the experiment. A value of -40 indicates 40% of cells at the beginning of the experiment died by the end of the experiment. A value of -100 means all cells are dead at the end of the experiment.
NCI-60 Human Tumor Cell Lines Screen was performed using the standard one-dose NCI protocol, which is described in more detail at https://dtp.cancer.gov/discovery_development/nci-60/default.htm.
Compounds with GIPRCNT values below 10 were considered active. Activity score was based on GIPRCNT using the following formula: […]
Score is 0 for GIPRCNT values of 100 or above, 50 for GIPRCNT values of 0, and 100 for GIPRCNT values of -100.
`Nc1cccc(-c2nc3sccn3c2-c2ccnc(NCCCNS(=O)(=O)c3ccc(C(F)(F)F)cc3)n2)c1`: the growth is -29.7% (active).
For the molecule `CS(CCCCN=C=S)=NC(=O)c1c(F)c(F)c(F)c(F)c1F` (stereo not given), the growth is 10.3%.
For `CCN(CC)CC(C)Nc1ccc([N+](=O)[O-])c2sc3ccccc3c(=O)c12` (stereo not given), the growth was -29.7% (active).
Turning to `CCc1ccccc1NC(=O)c1sc2nc3c(cc2c1N)C(=O)CCC3`, the growth is 17.8%.
`O=S(=O)(Nc1ccc(F)c(Cl)c1)c1ccc(-c2cnc(C3CC3)o2)cc1`: the growth was 19.3%.
As for `O=C(Nc1ccc(Nc2cc(Nc3ccccc3)ncn2)cc1)Nc1cc(C(F)(F)F)ccc1F`, the figure is 65.1%; as for `CCOC(=O)/C=C/C(=O)[C@H](CC(C)C)NC(=O)[C@H](Cc1ccccc1)NC(=O)OCc1ccccc1`, -19.9% (active); as for `NC(=S)N/N=C/c1cc(-c2cccc(N)c2)ccn1`, 12.2%.
For `C/C=C/C(N)=O`, the growth was 109%.
For the molecule `O=C1C=CC(=O)c2c1nc1n2CCCC1`, the growth is 116%.
The value for `O=C(COc1cccc(/C=C2/Oc3ccccc3C2=O)c1)Nc1nccs1` was -53.2% (active); that for `CC1=C(NCCN2CCCC2)C(=O)c2c(OCc3ccc(C(F)(F)F)cc3)cccc2C1=O` was 29.7%; that for `CC[C@]12C=CCN3CC[C@@]4(c5ccc(OC)cc5N(C)[C@H]4[C@@](O)(C(=O)OC)[C@@H]1OC(=O)CCC(=O)N[C@@H](Cc1c[nH]c4ccccc14)C(=O)OC)[C@@H]32` was -33.4% (active).
For `Cc1noc(C)c1-c1cc(O)cc(C(O)c2ccccc2)c1` (stereo not given), the growth was 14.9%.
Take `c1ccc2sc(SCCCn3ccnc3)nc2c1`: the growth was 79%.
As for `CNC(=O)c1cc(Oc2ccc3nc(NC(=O)Nc4ccc(N5CCC(N(C)C)CC5)cc4)sc3c2)ccn1`, the figure is 74.2%; as for `Nc1nc(-c2ccc(F)cc2)cc(-c2cnn(-c3ccccc3)n2)n1`, 105%.
Take `CC(C)(C)n1cc(-c2ccnc(NCCNS(=O)(=O)c3ccccc3)c2)c(-c2cccc(O)c2)n1`: the growth is 22.2%.
For `CCN(CC)CC#CCOC(=O)[C@]1(C)CCC[C@@]2(C)[C@H]1CC(C=O)=C1C=C(C(C)C)CC[C@@H]12`, the growth is 27.8%.
For the molecule `C[C@@]1(N2C(=O)OC[C@@H]2c2ccccc2)C(=O)N([C@H](CC(=O)N2CCC(N3CCCCC3)CC2)C(=O)NCc2cccc(C(F)(F)F)c2)[C@@H]1/C=C/c1ccccc1`, the growth is 37.1%.
On to `CCOC(=O)c1c2c(n3ccc(NC(=O)CCN(CC)CC)cc13)C(=O)c1ncccc1C2=O`, for which the growth was 51.2%.
As for `COc1ccc(CN(c2ccc(C)cc2)C2OC(=O)c3ccccc32)cc1OC` (stereo not given), the figure is 93.9%; as for `CCCCCCCCCCCCS(=O)CC(C)O` (stereo not given), 98.6%.
On to `COc1ccc(-c2cc(-c3ccc(N(C)C)cc3)nc(NC(=O)c3ccncc3)n2)cc1`, for which the growth is 93%.
For the molecule `COc1ccc(-c2nn(-c3ccccc3)cc2/C=C2\SC(=O)NC2=O)cc1`, the growth is 78.7%.
In the case of `C[C@@H]1CC[C@@H]2[C@@H]1[C@H](OC(=O)/C=C/c1ccccc1)[C@]1(c3ccccc3)C[C@@H](OC(=O)CO)[C@@]2(C)O1`, the growth was 97.7%.
As for `C=C(CN1CCN(c2cccc(C(F)(F)F)n2)CC1)c1ccc(C(=O)Nc2ccccc2N)cc1`, the figure is 4.35% (active); as for `O=c1c2cccc3c(Nc4ccccn4)ccc(c32)c2nc3ccccc3n12`, 49%.
Consider `CN(C)c1ccc(C2Nc3ccccc3-n3cccc32)cc1` (stereo not given), for which the growth is 80.2%.
The value for `O=C1C(=O)N(CCCCn2cc(CO)nn2)c2ccccc21` was 99.3%; that for `O=C1Nc2c(ccc(Cl)c2Cl)/C1=C/c1cc(Br)c(O)c(Br)c1` was 14.8%; that for `O=C(CO[N+](=O)[O-])Nc1ccc(C(=O)/C=C/c2ccc(Cl)cc2)cc1` was -14.2% (active).
Regarding `Oc1ccc2c(=S)cc(-c3ccc(Br)cc3)oc2c1O`, the growth was -8.44% (active).
For `CSc1nc(NCCCNc2ccnc3cc(Cl)ccc23)cc(-c2ccccc2)n1`, the growth was 7.4% (active).
For the molecule `CNC(=O)c1cc(Oc2ccc3nc(NC(=O)Nc4ccc(CN5CCOCC5)c(C(F)(F)F)c4)sc3c2)ccn1`, the growth is 5.34% (active).
The value for `OC(c1cccc(C(F)(F)F)c1)c1cnccc1NC1CCCCCC1` (stereo not given) was -30.1% (active); that for `COCCOc1ccc(-c2nc3ccc(-c4nc5ccc(N6CCN(C)CC6)cc5[nH]4)cc3[nH]2)cc1` was 28.4%; that for `O=C(Nc1cccc2[nH]c(C(F)(F)F)nc12)c1ccc(Br)cc1F` was 4.55% (active).
As for `COc1ccc(C(=O)/C=C/c2c[n+](=O)c3ccc(F)cc3n2[O-])cc1`, the growth was 109%.
Take `CCC(C)[C@@H]1NC(=O)[C@@H]2CCCN2C(=O)[C@H](Cc2ccccc2)NC(=O)[C@@H]2CCCN2C(=O)[C@H](Cc2ccccc2)NC(=O)[C@@H]2CCCN2C(=O)[C@H](Cc2ccccc2)NC1=O` (stereo not given in full): the growth is 85.7%.

Values taken from PubChem BioAssay (NCI).
